# Measured values taken from ChEMBL document CHEMBL4888484, “Replenishing the malaria drug discovery pipeline: Screening and hit evaluation of the MMV Hit Generation Library 1 (HGL1) against asexual blood stage Plasmodium falciparum ,using a nano luciferase reporter read-out” (2022).
# Out of some 4,800 compounds screened, about 420 (8.8%) showed an effect of 50% or more. Many of the other results were omitted from the sample, so strong results are more common in it than they were.
# Tested on: Plasmodium falciparum
# Test: Confirmatory screen in NF54 nanoGlo assay, in single point, at 2uM, 72h
# Type: functional, Erythrocyte
# Conditions: timepoint 72 hour
row,Structure (SMILES),% Inhibition [%]
1,COc1nc(N)nc(C(Cl)(Cl)Cl)n1,0
2,Cc1ccc(CN(C)C2CCCCC2)o1,-18
3,COc1ccccc1N1CCN(c2nc(Nc3ccc(F)cc3)c3nc[nH]c3n2)CC1,-18
4,CN(C)CCNCc1ccc(Cl)c(Cl)c1,-11
5,Cc1ccc(CNC(=O)c2nc(-c3ccncc3)cs2)o1,7
6,N#Cc1ccc(N2CCN3C(=O)NCC3C2)nc1N1CCN2C(=O)NCC2C1 (stereo not given),-12
7,CCOCCCNC(=O)c1ccc(-c2ccc3c(c2)CCN3C(C)=O)cc1,-2
8,CCOC(=O)n1c(=O)[nH]c2ccc(Br)cc21,-10
9,Cc1cc2c(OC[C@@H](O)CN3CCOCC3)cccc2[nH]1,-13
10,FC(F)Oc1ccc(-c2c[n+](-c3cccc(C(F)(F)F)c3)c3n2CCCCC3)cc1,44
11,C=CCN1C(=O)OC(C)(CCC=C(C)C)C1(C)O (stereo not given),9
12,Cc1cc(-c2ccco2)cc(Cl)c1N,-1
13,O=C1Nc2ccccc2O[C@H]2C[C@@H]1N(CC1CC1)C2,-10
14,CCOC(=O)COc1cc(N)c(F)cc1Cl,-10
15,CC1CN(C(=O)Cn2nnc3ccccc3c2=O)CC1N(C)C (stereo not given),-4
16,C[C@H](C(=O)NCC1CCN(Cc2ccccc2F)CC1)C1CCOCC1,-6
17,COc1ccc(CC(=O)NCCn2c(C(F)(F)F)nc3ccccc32)cc1,42
18,O=C(NC1CCN(Cc2ccccc2)CC1)c1cn[nH]c1-c1ccccc1,-3
19,O=S(=O)(c1ccc(Cl)cc1)N1CCC(c2cc(-c3cccc(C(F)(F)F)c3)[nH]n2)CC1,-1
20,C[C@H]1CCC[C@@H](NCCc2ccccc2)CCC/C=C/c2cc(O)cc(O)c2C(=O)O1,77
21,CC[C@H]1C[C@@H]1CNC(=O)c1cccc(NC(=O)c2ccco2)c1,-7
22,COc1cc(N2CCn3c(nc4cc(Cl)ccc43)C2)ccc1NC(=O)c1ccccc1OC,4
23,CCN(CC)c1ccc(N2C(=O)c3c(Br)c(Br)c(Br)c(Br)c3C2=O)cc1,5
24,O=C(Nc1ccc(Cl)cc1)c1cccc(N2C(=O)C3CCC(c4ccccc4)CC3C2=O)c1 (stereo not given),-5
25,CC(C)(C)OC(=O)NCC1CCCCC1C(F)(F)F (stereo not given),0

row,Structure (SMILES),% Inhibition [%]
1,COc1cccc(C(=O)N2CCC(c3nc(-c4ccc5c(c4)OCO5)no3)CC2)c1OC,-3
2,CCCC(=O)N1CCN(c2c(C)n(-c3ccccc3)c(=O)n(C)c2=O)CC1,2
3,Cc1oc(-c2ccn[nH]2)cc1S(=O)(=O)Nc1cccc(Cl)c1,52
4,Cc1ccc(C(=O)C[n+]2cc(-c3ccc(-c4ccccc4)cc3)n(C)c2N)cc1,4
5,CN(C(=O)NC1CCCC1)c1nc2c(s1)CN(Cc1ccccc1)C2=O,-12
6,CC1CC(Nc2ncnc3cc(Br)ccc23)CCN1C (stereo not given),96
7,c1ccc(NC(Nc2nnn[nH]2)=C(c2ccccc2)c2ccccc2)cc1,0
8,c1ccc(C[C@]2(c3ccccc3)CCNC2)cc1,1
9,Cc1cc(=O)n2ncc(C(=O)NCc3cc(F)cc(F)c3)c2[nH]1,-13
10,CC(C)c1ccc2ncnc(N[C@H]3CCc4[nH]cnc4C3)c2c1,97
11,CCCN(Cc1c(C)nn(-c2ccccc2)c1N1CCN(CC)CC1)S(=O)(=O)c1ccc(C)cc1,-5
12,Cc1nc(C)c(CN2C(=O)C3CCCCC3C2=O)s1 (stereo not given),-2
13,Cc1cc2nc(C)c(=O)n(CCC(=O)NCCCN(C)C3CCCCC3)c2cc1C,0
14,Cc1c(NS(=O)(=O)c2ccc(Cl)cc2)c(-n2cnnc2)nn1C,-7
15,Cc1cc(C(=O)N[C@@H](C)c2nc(-c3cccnc3)cs2)cc(O)n1,53
16,Clc1ccc(Cn2cc(CNCCCn3ccnc3)c3ccccc32)c(Cl)c1,98
17,Cc1cccc(CN(C(=O)C2CCCC2)c2ccc(CC(=O)NCCN3CCOCC3)cc2)c1,9
18,CC[C@H](C)[C@H](NC(=O)c1ccc(Br)c(F)c1)C(=O)O,-8
19,CC1CC(C)(C)CCC1NC(=O)NC1CCN(C)C1=O (stereo not given),-4
20,COc1cccc(CNCCCn2ccnc2)c1OCc1ccc(F)cc1,6
21,CC(C)N1CCC2(CC1)N=C(c1ccc3c(c1)OCO3)C[C@@H](c1cc(Cl)ccc1O)N2,41
22,CC(C)N(C)CCOC(=O)c1ccccc1Cl,-1
23,O=C1c2ccccc2[C@@H](Nc2ccc3c(c2)OCCO3)N1c1ccccn1,-17
24,CC(C)[C@H](OC(=O)n1ccnc1)C(=O)OC(C)(C)C,-10
25,Nc1nc(C2CC(N)C2)cc(N2CCC(Oc3ccccc3Cl)CC2)n1 (stereo not given),51

row,Structure (SMILES),% Inhibition [%]
1,COc1ccc(NC(=O)Cn2c(C(F)(F)F)nc3cc4c(cc32)OCCCO4)cc1,4
2,O=C(Nc1cnc2ccccc2c1)c1ccccc1C(=O)c1ccc(F)cc1,96
3,O=C(Cc1ccc(N(Cc2cccc(F)c2)C(=O)C2CCCC2)cc1)NCCN1CCCC1,21
4,CC(C)n1cc(CN[C@@]2(CO)CCCc3ccccc32)cn1,-5
5,COc1ccc(CC2C(O)C(Cc3ccc(OC)cc3)C3CCC2N3C)cc1 (stereo not given),7
6,Cc1nccn1-c1cc(CNC(=O)[C@H]2CCCN(S(=O)(=O)c3cccs3)C2)ccn1,2
7,COC(=O)c1ncn2c1C(=O)N(Cc1ccccc1OC)[C@](C)(C(=O)NC1CCCCC1)C2,0
8,Cc1cccc(C)c1NC(=O)c1cc(-c2cccc3ccccc23)[nH]n1,2
9,Fc1ccccc1N1CCN(c2c3c(nc4nc(Cc5ccc(Cl)cc5)nn24)CCCC3)CC1,-11
10,Cc1ccccc1CNC(=O)[C@H]1CCCN(c2nc3ccccc3[nH]c2=O)C1,-1
11,CC(C)c1cccc(CN2C(=O)N[C@]3(CC(C)(C)OC3(C)C)C2=O)n1,-6
12,CCC[N+]1(CC#C[C@@](O)(c2ccccc2)C(C)(CC)CC)CCCCC1,48
13,Cc1cc(C)c2ccc3ccccc3c2n1,-4
14,CCOC(=O)N1CCN(c2nccn3nc(-c4ccc(OC)c(OC)c4)cc23)CC1,-6
15,Cc1cccc(CN2C(=O)[C@@H]3CCCN3c3ccc(C#N)cc32)c1,0
16,Cc1cc(C)c(OC(=O)c2ccc(Cl)cc2Cl)c(CNC(=O)c2ccccc2)c1,-16
17,COc1cccc(-c2nn(-c3nc(-c4ccccc4)cc(C(F)(F)F)n3)c(-c3cccc(OC)c3)c2Cl)c1,54
18,CCc1ccc(C2=C[C@@H](c3cccc(OC)c3)n3ncc(C(=O)Nc4ccc(C)cc4)c3N2)cc1,70
19,OC1CCC(Nc2cncc(-n3cccn3)n2)CC1 (stereo not given),-2
20,COc1ccc(CC[C@](C)(O)c2cc(C(N)=O)no2)cc1,-9
21,Cc1cnccc1NCCNC1CCN(c2ccc3c(c2)CCC3)CC1,72
22,Cc1ccc(S(=O)(=O)N2CC[C@H](CC(=O)NCc3ccccc3)C2)cc1C,-16
23,O=C1c2ccccc2C(c2ccc(NC(=O)c3cccc4ccccc34)cc2)(c2ccc(NC(=O)c3cccc4ccccc34)cc2)c2ccccc21,83
24,CC(C)[C@@H]1CC[C@H](C)C[C@H]1OC(=O)Cn1cc(-c2ccc(Cl)cc2)[n+]2c1CCC2,84
25,O=C(NCc1cccc(C(F)(F)F)c1)c1csc(C(=O)NC2CCCC2)n1,-14

row,Structure (SMILES),% Inhibition [%]
1,CCN1c2cc(C(=O)Nc3ccc(OC)cc3OC)ccc2C(=O)N2CCCC[C@H]21,8
2,CC1(C)CC(=O)C2(Cc3ccccc3N3CCN(Cc4ccccc4)C[C@H]32)C(=O)C1,8
3,CCc1cc(C(=O)N2CCCCCC2)c2c(C3CC3)nn(-c3ccc(F)cc3)c2n1,0
4,COc1ccc(Oc2c(CN(CC3CC3)C(=O)c3ccccc3)c(-c3ccccc3)nn2C)cc1,2
5,Cc1ccc(CN2C(=O)[C@@H]3CCCN3c3ccc(C(F)(F)F)cc32)cc1,-17
6,Nc1nc(N2CCN(c3ccc(F)c(Cl)c3)CC2)cc([C@H]2C[C@@H](N)C2)n1,32
7,COC[C@@H]1CCCN1c1ccc2c(c1)CNCC(=O)N1CC[C@@H](CC(=O)NCCN3CCOCC3)[C@@H](/C=C/CO2)C1,-13
8,COc1cccc(Cn2nc3ccc(S(=O)(=O)N4CCCC4)cn3c2=O)c1,2
9,COc1ncccc1CNC(=O)[C@@H]1CCN(c2cc(C)cc(C)c2)C1=O,3
10,COc1ccc(S(=O)(=O)Nc2c(C)nc3ncnn3c2O)cc1,-18
11,c1ccc(N2CCN(C3CCN(Cc4ccncc4)CC3)CC2)cc1,-6
12,O=C(CC(O)c1cccc(F)c1)NCCC1CCCCO1 (stereo not given),-1
13,CC1CCN(C[C@H]2CCCCCN2C(=O)NCCc2ccccc2)CC1,34
14,CCOC(=O)c1ccc(N2CCN(Cc3ccccc3)CC2)c(NC(=O)COc2ccc(Cl)cc2C)c1,-4
15,Cc1ccc(-c2nn[nH]n2)cc1-n1cccn1,-2
16,O[C@@]1(CN2CCC(COc3ccc4c(c3)CCC4)CC2)CCCNC1,52
17,Cn1cc(CN2CCC(C(=O)NCCCN3CCCCC3)CC2)c2cc(Cl)ccc21,-7
18,Cc1cccc(C(=O)Nc2nc3cc4sc(NC(=O)c5cccc(C)c5)nc4cc3s2)c1,7
19,O=C(CN1C[C@@H](c2ccccc2)Oc2ccccc2C1=O)Nc1ccccc1,-16
20,O=C(Cn1cccc1-c1nc(-c2ccc(F)c(Br)c2)no1)N1CCc2ccccc2C1,1
21,CCOC(=O)c1cc(NC(=O)C(C)(C)NC(=O)OC(C)(C)C)c(F)cc1C,-2
22,Cc1nc(Cc2nc(O)cs2)sc1C,-20
23,Cc1nnc(-c2ccc3ccn(CC(=O)Nc4ccc(F)c(Cl)c4)c3c2)o1,78
24,CC(C)c1cc(C(=O)N2CC3CC4CC3C2C4O)n[nH]1 (stereo not given),1
25,CCOc1cccc(-c2ccc3nc(-c4cccc(OC)c4)c(CCC(=O)NCCN4CCCC4)n3c2)c1,61
